In the supplement of paper PMC11732987, “Enantioselective OTUD7B fragment discovery through chemoproteomics screening and high-throughput optimisation” (Communications Chemistry, 2025):

Assays:
Assay in all cases: log2 ratio of Biotin-Ahx-Ub-VS probe labelling (fragment/DMSO); higher = less target engagement (more negative = stronger competition), active = hit call of the paper (q ≤ 0.05, log2 ratio ≤ -1)
Details in all cases: compound concentration: 200 uM; treatment time: 3 h
[1] = biological target: USP34 (UniProt Q70CQ2)
Outline: (§1)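 Labelling with Biotin-Ahx-Ub-VS (0.5 µM final, 1 h) followed a 3 h triplicate treatment of HEK293T lysate (495 µg per sample, Tris/CHAPS/IGEPAL buffer with protease inhibitors) with fragment at 200 µM or vehicle. Labelled DUBs were NeutrAvidin-enriched, digested with LysC and trypsin, and run by diaPASEF LC-MS/MS. The values, average log2 fragment/vehicle ratios by unpaired t-test, come from global-median-normalised Spectronaut label-free quantities. Proteins with ≥2 unique peptides were used.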

[2] = biological target: T1, USP36 (UniProt Q9P275)
T1 sequence (whole entry): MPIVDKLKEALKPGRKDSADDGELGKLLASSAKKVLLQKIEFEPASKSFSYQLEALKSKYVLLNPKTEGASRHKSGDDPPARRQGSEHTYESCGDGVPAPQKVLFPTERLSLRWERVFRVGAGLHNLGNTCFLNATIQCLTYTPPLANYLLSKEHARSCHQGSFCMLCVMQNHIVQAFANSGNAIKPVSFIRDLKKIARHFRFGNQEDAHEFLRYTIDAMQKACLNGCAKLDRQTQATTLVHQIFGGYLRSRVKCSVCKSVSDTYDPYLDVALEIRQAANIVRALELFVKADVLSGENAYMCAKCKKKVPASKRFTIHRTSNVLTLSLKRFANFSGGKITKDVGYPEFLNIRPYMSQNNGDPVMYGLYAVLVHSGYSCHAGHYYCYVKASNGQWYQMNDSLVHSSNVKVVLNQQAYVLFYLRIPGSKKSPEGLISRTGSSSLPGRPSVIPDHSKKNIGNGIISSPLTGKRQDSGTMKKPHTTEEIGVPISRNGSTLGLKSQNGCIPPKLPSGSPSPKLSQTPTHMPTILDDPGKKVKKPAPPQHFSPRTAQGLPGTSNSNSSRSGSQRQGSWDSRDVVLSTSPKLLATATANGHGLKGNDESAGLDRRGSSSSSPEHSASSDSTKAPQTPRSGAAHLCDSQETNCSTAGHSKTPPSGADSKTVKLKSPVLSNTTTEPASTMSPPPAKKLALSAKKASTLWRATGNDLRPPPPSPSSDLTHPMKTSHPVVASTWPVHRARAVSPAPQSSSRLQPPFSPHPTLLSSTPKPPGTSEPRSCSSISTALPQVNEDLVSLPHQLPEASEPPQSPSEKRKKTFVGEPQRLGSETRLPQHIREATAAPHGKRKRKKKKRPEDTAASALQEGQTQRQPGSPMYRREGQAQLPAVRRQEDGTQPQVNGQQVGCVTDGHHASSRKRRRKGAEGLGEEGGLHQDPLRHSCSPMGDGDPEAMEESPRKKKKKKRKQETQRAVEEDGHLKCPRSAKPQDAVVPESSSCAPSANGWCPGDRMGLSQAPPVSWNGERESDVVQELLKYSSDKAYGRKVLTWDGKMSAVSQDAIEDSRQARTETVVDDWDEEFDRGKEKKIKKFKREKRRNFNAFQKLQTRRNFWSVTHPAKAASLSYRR
Outline: as §1

[3] = biological target: T2, USP38 (UniProt Q8NB14)
T2 sequence (whole entry): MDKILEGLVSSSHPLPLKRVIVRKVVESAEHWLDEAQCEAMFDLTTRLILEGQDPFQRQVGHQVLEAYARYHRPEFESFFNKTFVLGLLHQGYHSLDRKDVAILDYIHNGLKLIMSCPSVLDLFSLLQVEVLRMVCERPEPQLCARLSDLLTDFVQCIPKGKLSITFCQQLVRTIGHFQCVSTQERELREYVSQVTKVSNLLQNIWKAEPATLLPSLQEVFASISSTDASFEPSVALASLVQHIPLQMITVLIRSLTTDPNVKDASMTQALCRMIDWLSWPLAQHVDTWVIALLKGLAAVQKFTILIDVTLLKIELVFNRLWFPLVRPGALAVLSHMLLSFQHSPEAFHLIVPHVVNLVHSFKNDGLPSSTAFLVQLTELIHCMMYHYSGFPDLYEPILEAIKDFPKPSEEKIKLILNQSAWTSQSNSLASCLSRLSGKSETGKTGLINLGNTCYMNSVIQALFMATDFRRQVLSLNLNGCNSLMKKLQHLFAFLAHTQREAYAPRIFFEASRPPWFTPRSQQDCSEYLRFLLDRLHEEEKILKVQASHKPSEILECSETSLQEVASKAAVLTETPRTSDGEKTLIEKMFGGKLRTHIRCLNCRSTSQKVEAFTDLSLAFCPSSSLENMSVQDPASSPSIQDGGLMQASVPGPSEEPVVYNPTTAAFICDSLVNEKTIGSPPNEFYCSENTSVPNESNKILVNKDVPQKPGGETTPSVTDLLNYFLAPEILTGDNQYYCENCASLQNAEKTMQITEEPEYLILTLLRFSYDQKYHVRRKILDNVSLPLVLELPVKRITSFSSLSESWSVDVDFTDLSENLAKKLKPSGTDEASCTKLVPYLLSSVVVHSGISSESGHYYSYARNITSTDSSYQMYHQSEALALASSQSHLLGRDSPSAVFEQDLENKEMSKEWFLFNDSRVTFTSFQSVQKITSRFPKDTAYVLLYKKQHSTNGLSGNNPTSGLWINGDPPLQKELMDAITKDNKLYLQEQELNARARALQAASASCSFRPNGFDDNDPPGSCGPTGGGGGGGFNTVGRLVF
Outline: as §1

[4] = biological target: T3, USP39 (UniProt Q53GS9)
T3 sequence (whole entry): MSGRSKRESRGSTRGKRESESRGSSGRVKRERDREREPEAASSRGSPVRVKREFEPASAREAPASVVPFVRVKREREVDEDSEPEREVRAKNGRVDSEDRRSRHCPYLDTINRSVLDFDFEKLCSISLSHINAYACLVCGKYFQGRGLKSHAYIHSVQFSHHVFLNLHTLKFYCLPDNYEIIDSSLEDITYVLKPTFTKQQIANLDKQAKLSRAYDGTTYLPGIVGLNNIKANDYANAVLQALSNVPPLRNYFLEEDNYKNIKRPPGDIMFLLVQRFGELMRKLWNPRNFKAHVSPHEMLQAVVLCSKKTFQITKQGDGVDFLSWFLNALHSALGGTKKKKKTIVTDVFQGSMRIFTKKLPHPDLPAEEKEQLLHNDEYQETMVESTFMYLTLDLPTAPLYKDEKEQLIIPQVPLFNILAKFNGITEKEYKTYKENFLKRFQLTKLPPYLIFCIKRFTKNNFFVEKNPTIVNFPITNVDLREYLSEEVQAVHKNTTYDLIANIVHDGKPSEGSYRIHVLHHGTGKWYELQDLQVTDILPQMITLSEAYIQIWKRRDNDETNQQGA
Outline: as §1

[5] = biological target: T4, USP4 (UniProt Q13107)
T4 sequence (whole entry): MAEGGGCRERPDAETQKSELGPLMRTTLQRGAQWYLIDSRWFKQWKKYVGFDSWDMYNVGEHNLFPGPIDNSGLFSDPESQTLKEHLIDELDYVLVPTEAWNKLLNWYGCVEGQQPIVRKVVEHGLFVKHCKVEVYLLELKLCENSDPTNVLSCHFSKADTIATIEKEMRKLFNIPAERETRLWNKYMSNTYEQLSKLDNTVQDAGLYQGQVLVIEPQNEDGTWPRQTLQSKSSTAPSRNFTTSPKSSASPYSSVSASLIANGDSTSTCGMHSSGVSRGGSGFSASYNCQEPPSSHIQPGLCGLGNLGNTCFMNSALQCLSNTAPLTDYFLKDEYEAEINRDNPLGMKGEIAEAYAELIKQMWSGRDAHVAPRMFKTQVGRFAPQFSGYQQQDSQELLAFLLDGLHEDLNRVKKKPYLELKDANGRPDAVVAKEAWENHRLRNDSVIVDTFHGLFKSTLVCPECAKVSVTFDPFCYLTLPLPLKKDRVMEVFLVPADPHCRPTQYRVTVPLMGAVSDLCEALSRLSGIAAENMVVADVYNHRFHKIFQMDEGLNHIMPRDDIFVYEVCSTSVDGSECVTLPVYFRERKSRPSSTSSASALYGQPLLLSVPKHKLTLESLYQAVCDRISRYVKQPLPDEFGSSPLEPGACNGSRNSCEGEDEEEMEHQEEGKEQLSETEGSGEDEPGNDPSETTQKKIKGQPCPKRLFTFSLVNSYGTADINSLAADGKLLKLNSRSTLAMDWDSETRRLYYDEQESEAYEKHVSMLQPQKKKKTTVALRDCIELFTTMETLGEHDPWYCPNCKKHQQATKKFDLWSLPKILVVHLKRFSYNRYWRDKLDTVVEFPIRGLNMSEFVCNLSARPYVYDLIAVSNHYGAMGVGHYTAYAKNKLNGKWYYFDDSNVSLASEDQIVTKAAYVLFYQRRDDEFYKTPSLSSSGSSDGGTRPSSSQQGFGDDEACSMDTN
Outline: as §1

Measured: log2 ratio of Biotin-Ahx-Ub-VS probe labelling

USP34, sequence (Q70CQ2 whole entry, the tested form may be a part): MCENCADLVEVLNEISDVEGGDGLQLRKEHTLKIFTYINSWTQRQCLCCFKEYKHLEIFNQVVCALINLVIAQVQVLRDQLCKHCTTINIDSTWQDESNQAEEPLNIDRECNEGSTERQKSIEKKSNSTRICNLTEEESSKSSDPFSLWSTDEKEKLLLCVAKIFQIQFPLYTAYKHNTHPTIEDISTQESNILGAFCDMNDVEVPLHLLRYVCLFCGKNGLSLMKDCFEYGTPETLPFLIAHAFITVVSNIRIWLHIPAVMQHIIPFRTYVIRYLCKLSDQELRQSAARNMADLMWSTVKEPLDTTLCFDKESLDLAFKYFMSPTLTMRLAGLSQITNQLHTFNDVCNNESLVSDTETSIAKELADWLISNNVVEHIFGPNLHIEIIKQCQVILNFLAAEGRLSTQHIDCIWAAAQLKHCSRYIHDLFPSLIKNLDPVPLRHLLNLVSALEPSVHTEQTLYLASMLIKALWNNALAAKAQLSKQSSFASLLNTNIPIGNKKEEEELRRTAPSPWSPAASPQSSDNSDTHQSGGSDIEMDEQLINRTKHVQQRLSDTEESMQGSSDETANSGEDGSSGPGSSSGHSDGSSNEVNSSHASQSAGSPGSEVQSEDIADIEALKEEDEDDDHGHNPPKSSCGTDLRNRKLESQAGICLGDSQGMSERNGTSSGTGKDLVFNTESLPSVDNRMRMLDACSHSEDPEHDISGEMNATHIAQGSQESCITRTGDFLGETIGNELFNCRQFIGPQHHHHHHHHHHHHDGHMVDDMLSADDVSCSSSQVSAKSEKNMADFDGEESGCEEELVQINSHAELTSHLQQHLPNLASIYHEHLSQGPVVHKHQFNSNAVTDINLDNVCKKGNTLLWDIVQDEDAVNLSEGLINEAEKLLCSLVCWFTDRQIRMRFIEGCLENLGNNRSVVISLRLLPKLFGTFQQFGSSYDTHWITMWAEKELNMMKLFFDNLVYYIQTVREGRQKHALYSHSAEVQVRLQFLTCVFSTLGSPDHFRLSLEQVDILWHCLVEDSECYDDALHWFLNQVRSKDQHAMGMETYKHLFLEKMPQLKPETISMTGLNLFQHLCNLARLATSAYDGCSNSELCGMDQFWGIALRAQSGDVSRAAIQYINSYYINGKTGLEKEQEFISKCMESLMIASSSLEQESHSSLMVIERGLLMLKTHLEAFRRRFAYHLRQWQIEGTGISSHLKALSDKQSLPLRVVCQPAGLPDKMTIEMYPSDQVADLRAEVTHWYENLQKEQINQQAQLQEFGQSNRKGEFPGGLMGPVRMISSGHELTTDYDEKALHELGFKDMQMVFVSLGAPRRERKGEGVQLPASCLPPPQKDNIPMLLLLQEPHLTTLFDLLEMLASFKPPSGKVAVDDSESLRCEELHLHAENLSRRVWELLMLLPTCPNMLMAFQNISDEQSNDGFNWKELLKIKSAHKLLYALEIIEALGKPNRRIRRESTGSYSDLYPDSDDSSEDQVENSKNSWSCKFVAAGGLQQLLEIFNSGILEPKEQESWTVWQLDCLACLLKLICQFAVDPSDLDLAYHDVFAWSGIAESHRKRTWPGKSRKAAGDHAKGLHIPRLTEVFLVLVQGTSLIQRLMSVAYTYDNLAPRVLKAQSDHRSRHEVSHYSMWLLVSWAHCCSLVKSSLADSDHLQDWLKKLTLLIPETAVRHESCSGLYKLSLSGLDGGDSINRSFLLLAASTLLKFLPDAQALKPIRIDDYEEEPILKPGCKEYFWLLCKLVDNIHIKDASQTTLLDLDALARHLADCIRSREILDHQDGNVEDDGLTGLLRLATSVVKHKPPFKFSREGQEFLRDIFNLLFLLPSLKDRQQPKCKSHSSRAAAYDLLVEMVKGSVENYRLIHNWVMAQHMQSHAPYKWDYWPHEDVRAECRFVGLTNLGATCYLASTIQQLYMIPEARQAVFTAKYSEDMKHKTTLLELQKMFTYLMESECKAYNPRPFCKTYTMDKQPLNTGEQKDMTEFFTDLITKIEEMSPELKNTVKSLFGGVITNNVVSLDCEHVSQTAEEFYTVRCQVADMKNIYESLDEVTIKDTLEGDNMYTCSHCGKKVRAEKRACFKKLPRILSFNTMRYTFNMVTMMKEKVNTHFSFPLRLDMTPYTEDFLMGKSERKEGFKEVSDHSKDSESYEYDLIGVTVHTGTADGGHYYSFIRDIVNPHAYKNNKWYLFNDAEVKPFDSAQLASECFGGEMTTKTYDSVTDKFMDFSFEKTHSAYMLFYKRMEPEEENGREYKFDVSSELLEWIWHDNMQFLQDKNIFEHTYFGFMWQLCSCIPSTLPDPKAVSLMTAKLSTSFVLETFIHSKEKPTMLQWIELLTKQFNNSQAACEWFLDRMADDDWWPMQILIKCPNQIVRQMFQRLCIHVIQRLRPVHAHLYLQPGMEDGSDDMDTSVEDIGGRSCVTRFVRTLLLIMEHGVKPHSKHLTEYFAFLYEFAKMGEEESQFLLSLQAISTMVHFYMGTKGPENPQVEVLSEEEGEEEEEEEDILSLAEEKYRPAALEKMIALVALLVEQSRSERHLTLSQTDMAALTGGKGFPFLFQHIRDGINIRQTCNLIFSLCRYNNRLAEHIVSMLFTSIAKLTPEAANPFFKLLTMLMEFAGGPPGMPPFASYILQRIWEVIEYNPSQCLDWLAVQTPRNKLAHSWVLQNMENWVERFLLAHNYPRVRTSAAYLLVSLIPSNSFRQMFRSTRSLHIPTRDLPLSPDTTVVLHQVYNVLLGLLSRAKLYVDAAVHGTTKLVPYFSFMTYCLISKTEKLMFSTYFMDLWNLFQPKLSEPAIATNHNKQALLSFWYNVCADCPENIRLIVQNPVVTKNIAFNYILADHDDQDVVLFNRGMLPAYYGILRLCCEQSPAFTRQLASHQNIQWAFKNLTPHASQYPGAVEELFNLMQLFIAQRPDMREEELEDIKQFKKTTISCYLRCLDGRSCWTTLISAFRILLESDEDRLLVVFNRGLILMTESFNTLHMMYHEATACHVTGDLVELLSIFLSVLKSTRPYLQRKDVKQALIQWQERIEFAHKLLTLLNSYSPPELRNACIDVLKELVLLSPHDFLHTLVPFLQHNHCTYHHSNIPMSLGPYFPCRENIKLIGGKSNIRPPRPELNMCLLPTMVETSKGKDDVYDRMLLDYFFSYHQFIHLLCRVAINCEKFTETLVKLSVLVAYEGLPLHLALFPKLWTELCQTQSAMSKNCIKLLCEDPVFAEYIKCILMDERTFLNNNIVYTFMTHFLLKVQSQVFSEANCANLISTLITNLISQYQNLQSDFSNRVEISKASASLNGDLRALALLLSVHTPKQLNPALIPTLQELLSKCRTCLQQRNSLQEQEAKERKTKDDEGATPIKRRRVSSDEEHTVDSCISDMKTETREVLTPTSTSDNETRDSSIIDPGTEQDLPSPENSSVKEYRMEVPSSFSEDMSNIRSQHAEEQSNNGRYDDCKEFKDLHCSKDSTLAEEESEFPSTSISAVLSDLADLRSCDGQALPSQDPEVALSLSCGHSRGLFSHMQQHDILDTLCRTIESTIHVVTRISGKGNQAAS

Cl.O=C(CCl)NCCN1CCc2ccccc21
inactive: [1] -0.536 | [2] -0.231 | [3] -0.723 | [4] 0.178 | [5] -0.666
